According to the supplement of paper PMC13380429:

Test system: Vero E6 infected with SARS-CoV-2
Experiment: inhibition of SARS-CoV-2 cytopathic effect; higher = more antiviral protection, active = above 15
Details: 48 h

Measured: inhibition of SARS-CoV-2 cytopathic effect

Cc1nnc2ccc(-c3cccc(C(F)(F)F)c3)nn12
inactive: 1 nM -0.37% | 8.33 nM 3.68% | 100 nM 2.78% | 833.33 nM 1.93% | 10000 nM 2.16%

O=C(Cc1ccc(-c2ccc(OCCN3CCOCC3)cc2)cn1)NCc1ccccc1
inactive: 1 nM -1.67% | 8.33 nM 0.24% | 100 nM -3.29% | 833.33 nM -1.51% | 10000 nM -1.44%

CC(C)(O)C(=O)Nc1ccc([N+](=O)[O-])c(C(F)(F)F)c1 [2-hydroxyflutamide]
inactive: 1 nM 0.48% | 8.33 nM 0.38% | 100 nM -0.65% | 833.33 nM -2.57% | 10000 nM -4.93%

CC#CCOC(=O)c1c(C)nc2sc3c(c2c1N)CCC(O)C3 (stereo not given)
inactive: 1 nM 1.8% | 8.33 nM 0.47% | 100 nM 3.12% | 833.33 nM -0.32% | 10000 nM 0.73%

O=C1c2c(O)cc(O)cc2O[C@H](c2ccc(O)c(O)c2)[C@H]1O [taxifolin]
inactive: 1 nM 0.69% | 8.33 nM 1.31% | 100 nM 0.66% | 833.33 nM 0.83% | 10000 nM 2.25%

CC(=O)OCC1=C(C(=O)O)N2C(=O)[C@@H](NC(=O)CSc3ccncc3)[C@H]2SC1 [cephapirin]
inactive: 1 nM -1.67% | 8.33 nM 4.78% | 100 nM 6.28% | 833.33 nM 5.89% | 10000 nM 2.88%

Cn1ncc2c(N3CCOCC3)nc(-c3cccc(O)c3)nc21
inactive: 1 nM -0.24% | 8.33 nM -1.45% | 100 nM 0.03% | 833.33 nM 1.57% | 10000 nM -0.01%

CC(C)(Oc1ccc(CCNC(=O)c2ccc(Cl)cc2)cc1)C(=O)O [bezafibrate]
inactive: 1 nM -1.42% | 8.33 nM 0.91% | 100 nM -1.38% | 833.33 nM 0.02% | 10000 nM -0.38%

Nc1nc(/C(=C/CC(=O)O)C(=O)N[C@@H]2C(=O)N3C(C(=O)O)=CCS[C@H]23)cs1 [ceftibuten]
inactive: 1 nM 0.43% | 8.33 nM 2.3% | 100 nM 2.51% | 833.33 nM 2.04% | 10000 nM 1.92%

COC1=CC(=O)C[C@@H](C)[C@]12Oc1c(Cl)c(OC)cc(OC)c1C2=O [griseofulvin]
inactive: 1 nM 1.17% | 8.33 nM 0.82% | 100 nM 0.95% | 833.33 nM 2.52% | 10000 nM 1.84%

CCOC(=O)CSCCC1NC(C(=O)O)CS1 (stereo not given) [letosteine]
inactive: 1 nM -0.45% | 8.33 nM -0.54% | 100 nM 3.16% | 833.33 nM 2.53% | 10000 nM 5.67%

CCCCNc1c(C(=O)OCC)c(C)nc2c1cnn2CC [tracazolate]
inactive: 1 nM -0.41% | 8.33 nM 1.49% | 100 nM -0.22% | 833.33 nM -2.81% | 10000 nM -1.99%

CNCCCCOc1ccccc1Cc1ccccc1 [bifemelane]
inactive: 1 nM -0.64% | 8.33 nM 0.99% | 100 nM 1.41% | 833.33 nM -0.82% | 10000 nM -1.85%

Nc1n[nH]c2nnc(-c3c(-c4ccccc4)nn4ccccc34)cc12
inactive: 1 nM 0.55% | 8.33 nM -0.27% | 100 nM -1.29% | 833.33 nM 1.74% | 10000 nM -2.81%

Cc1cc(-c2cc(OC(=O)c3ccccc3)ccc2Cl)cc2nnc(Nc3ccc(OCCN4CCCC4)cc3)nc12
inactive: 1 nM -2.62% | 8.33 nM 2.55% | 100 nM 2.44% | 833.33 nM 1.14% | 10000 nM 2.17%

Cc1ccc(S(=O)(=O)NC(=O)NN2CC3CCCC3C2)cc1 (stereo not given) [gliclazide]
inactive: 1 nM 0.85% | 8.33 nM 1.91% | 100 nM 1.12% | 833.33 nM 2.55% | 10000 nM 2.6%

O=C(CCCCCCC(=O)Nc1cccnc1)NO [pyroxamide]
inactive: 1 nM 0.71% | 8.33 nM -1.1% | 100 nM 0.72% | 833.33 nM -1.43% | 10000 nM -5.97%

Cc1cc(S(=O)(=O)O)c2c(C)ccc(C(C)C)cc1-2 [sodium-gualenate]
inactive: 1 nM -10.1% | 8.33 nM -5.96% | 100 nM -9.82% | 833.33 nM -7.07% | 10000 nM -0.7%

CC1=NN=C(c2ccc(N)cc2)c2cc3c(cc2C1)OCO3
inactive: 1 nM -2.65% | 8.33 nM -5.13% | 100 nM -1.01% | 833.33 nM 2.88% | 10000 nM 0.44%
